In PubChem BioAssay AID463173 (ICCB-Longwood Screening Facility, Harvard Medical School, 2010):
Screen size: about 52,000 compounds; about 4,300 (8.3%) were called active. Rule as the data show it: active = survival mostly below about 52% (no sharp cut-off); inactive = mostly above about 56%. Only a selection was taken, and actives are over-represented in it overall.

What follows are compounds tested on DeltatarO mutant (assay: S. aureus survival, RN4220 and DeltatarO strains – OD600, teichoic acid synthesis inhibitors, primary screen (AID 463173)). Details: S. aureus RN4220 wild type/DeltatarO growth, OD600, 18 h, stronger effect = lower value, screened at 18.75 µg/mL (by protocol).
`O=C(NC1=NCCS1)c1ccccc1` was tested, and the survival was 101% (inactive). In the case of `CCCSc1ncc(Cl)c(C(=O)N2CCN(c3ccc(OC)cc3)CC2)n1`, the survival is reported as 49% (inactive). With `CCOc1ccccc1CNc1nc2nc(C)cc(C)n2n1` the survival was 97% (inactive). In the case of `N#CSc1ccc2nc(N)sc2c1`, the survival is reported as 66% (inactive). `CC1CCc2c(sc3nnn(Cc4ccccc4Cl)c(=O)c23)C1` (centres undefined) was tested, and the survival was 13% (active). With `COc1ccc(OC)c(NC(=O)CSc2cn(CC(=O)N3CCCCCC3)c3ccccc23)c1` the survival was 85% (inactive). `CCNS(=O)(=O)c1ccc(NC(=O)CSc2nc(-c3ccco3)cc(C(F)(F)F)n2)cc1` was tested, and the survival was 36% (active). `Cc1cccc(-n2nc(C)c(C(=O)N3CCN(c4ccccc4)CC3)c2-n2cccc2)c1` was tested, and the survival was 66% (inactive). With `Cc1ccc(NC(=O)[C@@H](c2ccccc2)N2Cc3ccccc3C2=O)cc1` the survival was 71% (inactive). With `O=C(NCC(c1cccnc1)N1CCc2ccccc2C1)C(=O)Nc1ccccc1F` (centres undefined) the survival was 75% (inactive). `Cc1csc2nc(COC(=O)c3ccc(NC(=O)C(C)Oc4ccccc4)cc3)cc(=O)n12` (centres undefined) was tested, and the survival was 134% (inactive). `COc1ccc(C(=O)Nc2ccc(-c3nc4ncccc4o3)cc2)cc1` was tested, and the survival was 78% (inactive). For `COc1ccc(Cl)cc1NC(=O)c1cc2ccccn2n1`, the survival was 124% (inactive). For `CC(O)c1nc2ccccc2n1Cc1ccccc1` (centres undefined), the survival was 57% (inactive). For `Cc1ccc(NC(=O)C2CCCN(c3ncnc4onc(C)c34)C2)c(Cl)c1` (centres undefined), the survival was 74% (inactive). With `CCn1c(C)c(C)c2cc(C(=O)NCc3ccc(OC)cc3OC)ccc21` the survival was 70% (inactive). In the case of `CCC(CC)C(=O)N1c2ccccc2C(C)(c2ccccc2)CC1(C)C` (centres undefined), the survival is reported as -5% (active). With `CCC1CN(C(=O)Nc2ccc(Br)cc2F)c2ccccc2S1` (centres undefined) the survival was 90% (inactive). `COc1ccc(-c2csc3nc(-c4ccc(C)cc4)oc(=O)c23)cc1OC` was tested, and the survival was 63% (inactive). In the case of `CCOCCCn1c(SCC(=O)NCc2ccccc2)nc2c(sc3ccccc32)c1=O`, the survival is reported as -5% (active). `O=C(NCc1cccnc1)C(=O)NCC(c1cccnc1)N1CCN(c2ccccc2)CC1` (centres undefined) was tested, and the survival was 53% (inactive). `O=C(Cn1c(=O)n(Cc2ccco2)c(=O)c2oc3ccccc3c21)Nc1ccc(F)c(Cl)c1` was tested, and the survival was 44% (active). `CCOC(=O)c1c(C)[nH]c(C)c1S(=O)(=O)NCC(=O)Nc1cccc(SC)c1` was tested, and the survival was 66% (inactive). For `O=C(CSc1nc2ccccc2n1Cc1ccccc1)Nc1ccccn1`, the survival was 81% (inactive). `Fc1ccc(-c2cn3ccccc3n2)cc1` was tested, and the survival was 74% (inactive). With `CCC(C(=O)Nc1cccc(C#N)c1)n1nc(-c2ccccc2)ccc1=O` (centres undefined) the survival was 40% (active). In the case of `CCC(C)NC(=O)c1cn(CC)c2ccc(S(=O)(=O)N3CCc4ccccc4C3)cc2c1=O` (centres undefined), the survival is reported as 35% (active). `C=CCc1c(C)[nH]c2c(OC)cccc2c1=S` was tested, and the survival was 82% (inactive). For `N#CC(C#N)=C1c2ccccc2-c2c1nc1ccccc1[n+]2[O-]`, the survival was 78% (inactive). With `Cc1ccc(NC(=O)Cc2csc(C)n2)c(C)c1` the survival was 40% (active). `COc1cc(OC)cc(C(=O)Nc2cc(-c3nc4cccnc4s3)ccc2C)c1` was tested, and the survival was 43% (active). With `Cc1nnsc1C(=O)Oc1ccc(C(C)C)cc1` the survival was 89% (inactive). For `Cc1ccc(-c2nc(CS(=O)CC(=O)N3CCN(c4cccc(Cl)c4)CC3)c(C)o2)cc1` (centres undefined), the survival was 46% (inactive). For `Cc1cccc(CSc2ccc(-c3cccs3)nn2)c1`, the survival was 79% (inactive). `Cc1ccc2nc3c(cc(C#N)c(=O)n3-c3nnc(SCc4ccc(F)cc4)s3)c(=O)n2c1` was tested, and the survival was 72% (inactive). With `CCC(=O)N1c2ccccc2CC1C(=O)NCc1cccc(OC)c1OC` (centres undefined) the survival was 84% (inactive). For `COc1cc(OC)cc(C(=O)Nc2ccc(-c3nc4ccccc4s3)c(C)c2)c1`, the survival was 117% (inactive). `CCOC(=O)c1c(C)c(-c2ccccc2)n(CC(=O)Nc2cc(C)cc(C)c2)c1C` was tested, and the survival was 80% (inactive). `CCOC(=O)c1ccc(N2C(=O)c3n[nH]c(-c4ccco4)c3C2c2ccc(C(=O)OC)cc2)cc1` (centres undefined) was tested, and the survival was 89% (inactive). With `COc1ccccc1N1CCN(c2ncnc3c2cnn3-c2cccc(Cl)c2)CC1` the survival was -2% (active). In the case of `Cc1ccc(C)c(NC(=O)CSc2nc(-c3ccccc3Cl)nc3c2Cc2c(CO)cnc(C)c2O3)c1`, the survival is reported as 118% (inactive). With `O=C(CCn1cnnn1)Nc1cc(C(F)(F)F)cc(C(F)(F)F)c1` the survival was 69% (active). For `CN(C(=O)CSc1nc2ccc(NC(=O)COc3ccc(Cl)cc3)cc2s1)c1ccccc1`, the survival was 72% (inactive). In the case of `COc1ccc(Cn2c(C(=O)O)c(CNCc3cccs3)c3ccc(C)cc32)cc1`, the survival is reported as 89% (inactive). `CC(=O)N1CCCc2cc(S(=O)(=O)N3CCC(N(C)C(C)C)CC3)ccc21` was tested, and the survival was 94% (inactive). For `O=c1c2cnn(-c3ccc(Cl)cc3)c2ncn1Cc1ccc(Cl)cc1Cl`, the survival was 102% (inactive). In the case of `O=C(NCCO)C(=O)Nc1c2c(nn1-c1ccc(F)cc1)CSC2`, the survival is reported as 82% (inactive). `CCOC(=O)Cn1c(=O)oc2cc(S(=O)(=O)NCc3ccc(F)cc3)ccc21` was tested, and the survival was 72% (inactive). For `CCc1cccc(C)c1NC(=O)Cn1cc2c(n1)CCCC2`, the survival was 99% (inactive). In the case of `Cc1ccc(S(=O)(=O)NCC(c2ccc(N(C)C)cc2)N2CCCC2)cc1` (centres undefined), the survival is reported as 98% (inactive). In the case of `Cc1oc2c(cc(NS(=O)(=O)c3ccc(F)cc3)c3ccccc32)c1C(=O)OCc1ccccc1`, the survival is reported as 54% (inactive). `CCOC(=O)C1=C(CN2CCN(c3ccccc3OC)CC2)NC(=O)NC1c1ccccc1` (centres undefined) was tested, and the survival was 70% (inactive). With `O=C(Nc1ccc(F)cc1F)C1CCN(c2ncccn2)CC1` the survival was 58% (inactive). In the case of `COC(=O)c1ccc(Cl)cc1NC(=O)N1CCC(CN2CCCC2)CC1`, the survival is reported as 84% (inactive). In the case of `CCCOC1(C(F)(F)F)NC(=O)N(c2ccc(Cl)cc2)C1=O` (centres undefined), the survival is reported as 66% (inactive). For `Cc1ccc(-n2ncc3c(NCC(C)C)ncnc32)c(C)c1`, the survival was 37% (active). With `Cc1cccc(C)c1NC(=O)C(=O)NCC(c1ccc2c(c1)OCO2)N1CCN(C)CC1` (centres undefined) the survival was 88% (inactive). For `Cc1ccc(CNc2nc3ccccc3c3nc(-c4cccc(C)c4)nn23)cc1`, the survival was 18% (active). `CCC1Oc2ccccc2N(CC(=O)NCc2cc(OC)ccc2OC)C1=O` (centres undefined) was tested, and the survival was 85% (inactive). For `CCOc1ccc(CNC(=O)CCC(=O)N2Cc3ccccc3Oc3ncccc32)cc1`, the survival was 32% (active). For `CCOc1ccc(Nc2c(S(=O)(=O)c3ccccc3)cnc3ccc(F)cc23)cc1`, the survival was 92% (inactive). In the case of `Cc1cc(C)cc(NC(=O)CN(c2cc(C(F)(F)F)ccc2Cl)S(=O)(=O)c2ccccc2)c1`, the survival is reported as 79% (inactive). In the case of `CN(Cc1ccccc1)C(=O)c1cc2c(s1)-c1ccc(Cl)cc1SC2`, the survival is reported as 86% (inactive). In the case of `Cc1cccc(N2CCN(S(=O)(=O)c3ccc4c(c3)CC(=O)N4C)CC2)c1C`, the survival is reported as 129% (inactive). For `Cc1ccc(-c2cnc(NCc3c(F)cccc3Cl)n2C)cc1`, the survival was -4% (active). `Cc1cccc(NC(=O)C(=O)NCC(c2cccnc2)N2CCc3ccccc32)c1C` (centres undefined) was tested, and the survival was 53% (inactive). `COc1cccc(Cn2c(=O)n(Cc3ccco3)c(=O)c3oc4ccccc4c32)c1` was tested, and the survival was 66% (inactive). In the case of `Cc1cn2c(=O)cc(COC(=O)c3ccc(NC(=O)c4ccccc4C)cc3)nc2s1`, the survival is reported as 101% (inactive). For `Cc1ccc(C)c(N2CCN(S(=O)(=O)c3ccc4[nH]c5c(c4c3)CCCCC5)CC2)c1`, the survival was 80% (inactive). For `Cc1cc(SCC(=O)NCc2ccc(Cl)cc2)nc(=O)[nH]1`, the survival was 86% (inactive). For `CCOc1ccccc1Nc1nc2ccccc2nc1NS(=O)(=O)c1ccc(Cl)cc1`, the survival was 79% (inactive). For `N#C/C(=C/c1ccc(O)cc1)c1nc(-c2ccc(-c3ccccc3)cc2)cs1`, the survival was 9% (active). With `CCN(Cc1ccccc1)C(=O)Cn1c(=O)n(-c2ccc(Cl)cc2)c(=O)c2c(C)c(C)sc21` the survival was 76% (inactive). In the case of `CCCc1nc2nc(C)c(NS(=O)(=O)c3ccc(C)c(C)c3)c(=O)n2[nH]1`, the survival is reported as 129% (inactive). With `Cc1ccccc1C(=O)Nc1cccc(-c2nc3cccnc3s2)c1` the survival was 81% (inactive). In the case of `Cc1ccc(C)c(-c2[nH]c3c(c2-c2c(-n4cccc4)n(C)c(=O)n(C)c2=O)c(=O)n(C)c(=O)n3C)c1`, the survival is reported as 64% (inactive). For `CCS(=O)(=O)c1ncc(Cl)c(C(=O)N(Cc2ccccc2)Cc2ccco2)n1`, the survival was 52% (inactive). In the case of `COc1ccc(-c2nc3ccccc3o2)cc1NC(=O)c1ccc(-c2ccc(C)c(Cl)c2)o1`, the survival is reported as 41% (active). `O=C(NCC(c1ccccc1)c1ccccc1)c1nn(-c2ccccc2F)nc1CO` was tested, and the survival was 104% (inactive). `CCOC(=O)c1c(C)oc2nc(C)nc(Nc3cccc(OC)c3)c12` was tested, and the survival was 78% (inactive). In the case of `COc1ccc2c(c1)cc1c(=O)n(CC(=O)NCCCOC(C)C)nc(C)n12`, the survival is reported as 80% (inactive). `CCCOc1ccc(NC(=O)CC2C(=O)N(c3ccc(C)cc3)C(=O)N2C(C)C)cc1` (centres undefined) was tested, and the survival was 128% (inactive). With `Cc1ccn2c(Nc3ccccc3C)c(-c3ccc(N4CCOCC4)cc3)nc2c1` the survival was 89% (inactive). With `CCCSc1oc(-c2ccco2)nc1S(=O)(=O)c1ccc(Br)cc1` the survival was 55% (inactive). In the case of `CCOC(=O)c1ccc(NC(=O)CC2C(=O)N(c3ccc(F)cc3)C(=O)N2Cc2ccc3c(c2)OCO3)cc1` (centres undefined), the survival is reported as 116% (inactive). For `CC(C)(C)C1CCc2c(sc(NC(=O)c3ccccc3F)c2C(=O)NCc2ccco2)C1` (centres undefined), the survival was 61% (inactive). In the case of `Cc1ccc(-c2cc3c(n2-c2ccc(C)cc2)CC(C)(C)CC3=O)cc1`, the survival is reported as 74% (inactive). For `O=S1(=O)c2ccccc2N(Cc2ccccc2)c2ccccc21`, the survival was 69% (inactive). `Cc1oc(-c2ccc(Cl)cc2)nc1Cn1c(=O)cc(-c2ccccc2)c2c(C)nn(C)c21` was tested, and the survival was 88% (inactive).
